Source: PubChem BioAssay
Shown are actives, neighbours in structure and some others; about 19% of the full set was active somewhere.
HT1080-NT tox – kills 2HG-producing HT-1080-NT fibrosarcoma cells; Potency, µM (doses to about 46.1 µM), usual class: cytotoxic; actives 1.6% (n = 360,000); HT-1080-NT fibrosarcoma viability, CellTiter-Glo ATP luminescence, 48 h;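 also: NT is the 2HG producing partner of a matched IDH1 knockdown line; nearly all actives have a fitted effect of over 55% in size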
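A 48-hour cytotoxicity screen used HT-1080-NT cells plated 2 hours before compound delivery. ATP-based CellTiter-Glo luminescence measured viability, normalized to DMSO and no-cell controls.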
KB-3-1 cytotox – kills parental KB-3-1 adenocarcinoma cells; KB-3-1 viability, CellTiter-Glo ATP luminescence, 72 h; Potency, µM (doses to about 46.1 µM), usual class: cytotoxic; actives 1.4% (n = 400,000); AID 1347075; also: nearly all actives have a fitted effect of over 60% in size
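Cytotoxicity in the drug-sensitive parental line KB-3-1 was scored as loss of CellTiter-Glo luminescence following 72 h incubation with compound. Values come from curve fitting of normalized concentration-response data.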
KB-V1 MDR tox – kills drug-selected multidrug resistant KB-V1 cells | KB-V1 MDR cells viability, CellTiter-Glo, 72 h | Potency, µM (titrated, usually from 46.1 µM), hits mostly cytotoxic | actives 3.4% (n = 400,000); also: nearly all actives have a fitted effect of over 60% in size
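KB-V1 MDR subline cells in DMEM (phenol-red free, 10% FBS) exposed to compounds in qHTS concentration series for 72 h at 37 degrees C. Viability read by CellTiter-Glo luminescence; concentration-effect curves fitted after normalization and correction.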
DT40 TDP1 no CPT – qHTS for Inhibitors of human tyrosyl-DNA phosphodiesterase 1 (TDP1): qHTS in cells in absence of CPT. DT40 Tdp1-/- hTDP1 cells, no CPT, ATP luminescence, 48 h. Potency, µM (highest dose often 46.2 µM), most hits filed as inhibitors. actives 15% (n = 420,000). AID 686978, 2013; also: nearly all actives have a fitted effect of over 55% in size
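Growth of hTDP1-complemented DT40 Tdp1-knockout cells is measured by ATP luminescence after at least 48 hr compound exposure at 37 °C, with DMSO substituting for the 20 nM CPT used in the parallel screen.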
HT1080 IDH1KD tx – toxicity to HT-1080 IDH1 knockdown cells (counter line); HT-1080 IDH1 knockdown viability, ATP luminescence, 48 h; actives 2% (n = 360,000); Potency, µM (titrated, usually from 46.1 µM), most hits filed as cytotoxic
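CellTiter-Glo luminescence after 48 h compound exposure at 37 degrees C of IDH1-knockdown HT-1080 cells in 5% FBS RPMI. %Activity scaled between DMSO wells and cell-free media wells, with curves fitted and assigned curve classes.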
DT40 TDP1 CPT – growth inhibition of DT40 Tdp1-/-;hTDP1 cells with camptothecin (screen for TDP1 inhibitors); Potency, µM (top dose mostly 46.2 µM), hits mostly inhibitors; actives 12% (n = 420,000); chicken DT40 Tdp1-/-;hTDP1 cells + 20 nM CPT, ATP luminescence, 48 h; also: nearly all actives have a fitted effect of over 55% in size
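Cell growth measured by CellTiter-Glo luminescence after a minimum 48 h, 37 C compound exposure with 20 nM CPT in Tdp1-knockout DT40 cells stably expressing hTDP1, seeded 400/well; qHTS titration format.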
Large screens that a line does not name were inactive. Calls follow the shape of the dose curve; as a rule, active = well fitted curve in the direction sought with a large enough effect; inconclusive = small, poorly fitted or top-dose-only effect, or another doubt; inactive = no such curve, though single readings can be large; an effect the other way counts as inactive or inconclusive.

Cc1cc(C)c2sc(N(CCCN(C)C)C(=O)c3ccc(S(=O)(=O)N(C)Cc4ccccc4)cc3)nc2c1	KB-3-1 cytotox inconclusive, KB-V1 MDR tox 20.6µM, DT40 TDP1 no CPT inconclusive, DT40 TDP1 CPT inconclusive
COc1cccc(-c2sc3cc(OC)c(OC)cc3c2-c2ccc(OCCN3CCCCC3)cc2)c1	HT1080-NT tox inconclusive, DT40 TDP1 no CPT 13µM, HT1080 IDH1KD tx 16.4µM, DT40 TDP1 CPT 18.4µM
CCN1CCN(C(=O)CN(CC)S(=O)(=O)c2ccc3ccccc3c2)CC1	none
O=C(CN1CCN(C(=O)c2ccco2)CC1)Nc1cc(S(=O)(=O)N2CCCC2)ccc1Cl	KB-V1 MDR tox inconclusive, DT40 TDP1 no CPT 6.51µM, DT40 TDP1 CPT inconclusive
CCN(Cc1ccccc1)S(=O)(=O)c1ccc(C(=O)N(CCCN(C)C)c2nc3cc(C)cc(C)c3s2)cc1	HT1080-NT tox 16.4µM, KB-3-1 cytotox inconclusive, KB-V1 MDR tox inconclusive, DT40 TDP1 no CPT 11.6µM, HT1080 IDH1KD tx 23.1µM, DT40 TDP1 CPT 23.1µM
Cc1csc2nc(O)c(C(=O)NC3CCCCC3)c(=O)n12	KB-V1 MDR tox 21µM, DT40 TDP1 no CPT inconclusive, DT40 TDP1 CPT inconclusive
COCc1c(C#N)c(NCCc2ccc(F)cc2)nc(C)c1[N+](=O)[O-]	KB-3-1 cytotox inconclusive, KB-V1 MDR tox 5.17µM
CCOC(=O)COC(=O)c1ccc(Oc2cc(C)nc(SC)n2)cc1	none
CCOC(=O)c1sc(NC(=O)c2ccc(S(=O)(=O)N3CCCCCC3)cc2)nc1-c1ccccc1	KB-3-1 cytotox inconclusive, KB-V1 MDR tox inconclusive, DT40 TDP1 no CPT 1µM, DT40 TDP1 CPT inconclusive
CCN(C(=O)c1cc2c(Cl)nc3ccc(C)cc3c2s1)c1cc(OC)ccc1OC	DT40 TDP1 no CPT 14.6µM, DT40 TDP1 CPT inconclusive (no result: HT1080-NT tox, HT1080 IDH1KD tx)
CCCC(=O)N1CCN(c2ccc(NC(=O)c3ccc([N+](=O)[O-])o3)cc2Cl)CC1	HT1080-NT tox 16µM, KB-3-1 cytotox inconclusive, KB-V1 MDR tox inconclusive, DT40 TDP1 no CPT 5.8µM, HT1080 IDH1KD tx inconclusive, DT40 TDP1 CPT 0.92µM
Cc1cccc(C)c1-n1ncc(C(=O)Nc2ccc3c(c2)OCCO3)c1C1CCN(C(=O)OC(C)(C)C)CC1	DT40 TDP1 no CPT inconclusive, DT40 TDP1 CPT inconclusive (no result: HT1080-NT tox, HT1080 IDH1KD tx)
CCCOP(=O)(c1ccc(N(C)C)cc1)C(O)c1ccccc1OC (configuration not stated)	DT40 TDP1 no CPT inconclusive
CC(Cc1cccs1)NC(=O)c1cccs1 (configuration not stated)	none
O=S(=O)(CC(CN1CCCCC1)N1CCCCC1)c1ccc2ccccc2c1 (configuration not stated)	HT1080-NT tox inconclusive, KB-3-1 cytotox 6.51µM, KB-V1 MDR tox inconclusive, DT40 TDP1 no CPT 2.59µM, HT1080 IDH1KD tx inconclusive, DT40 TDP1 CPT 5.17µM
Cc1c(C(=O)NCCN(C)C)sc2nc3n(c(=O)c12)CCC3	none (no result: HT1080-NT tox, HT1080 IDH1KD tx)
O=C(C1CC1)N1CCc2cc(S(=O)(=O)N(CCO)Cc3ccccc3)ccc21	KB-V1 MDR tox inconclusive, DT40 TDP1 no CPT 23.1µM, HT1080 IDH1KD tx inconclusive, DT40 TDP1 CPT inconclusive
Cc1ccc(-c2cn3c4c(=O)n(C)c(=O)n(C)c4nc3n2-c2cccc(Cl)c2)cc1	KB-V1 MDR tox inconclusive (no result: HT1080-NT tox, HT1080 IDH1KD tx)
Cc1ccc(-n2nc(C(=O)Nc3ccc(C)c(F)c3)c3c4ccccc4n(C)c3c2=O)cc1	none (no result: HT1080-NT tox, HT1080 IDH1KD tx)
O=C(C1=C[C@@H](c2ccc(Br)cc2)C[C@@H](OCc2ccc(CO)cc2)O1)N1CCN(Cc2ccc3c(c2)OCO3)CC1	KB-3-1 cytotox inconclusive, KB-V1 MDR tox inconclusive, DT40 TDP1 no CPT 18µM, HT1080 IDH1KD tx inconclusive, DT40 TDP1 CPT inconclusive
COc1cc(C)ccc1OCCSc1nc2ccc(NC(C)=O)cc2s1	DT40 TDP1 no CPT 20.6µM, DT40 TDP1 CPT inconclusive (no result: HT1080-NT tox, HT1080 IDH1KD tx)
CC(C)=CC(=O)OCC(=O)Nc1cc(C)cc(C)c1	none
CCN(CC)c1ccc2cc(C(C)=O)c(=O)oc2c1	none
O=S(=O)(c1ccccc1Cl)N1CCN(c2nc(-c3ccccc3)nc3ccccc23)CC1	KB-V1 MDR tox inconclusive, DT40 TDP1 no CPT inconclusive (no result: HT1080-NT tox, HT1080 IDH1KD tx)
Cc1ccccc1NC(=S)N(C)Cc1cn(C)c2ccccc12	KB-V1 MDR tox 18µM, DT40 TDP1 no CPT inconclusive, DT40 TDP1 CPT inconclusive
C=CC[C@@H](Cc1ccc(F)cc1)C(=O)OC[C@H]1CCCN1C(=O)[C@@H](CC=C)CC(=O)N[C@@H](CO)Cc1ccccc1	DT40 TDP1 no CPT 11.6µM, DT40 TDP1 CPT 11.6µM
CC(=O)NC12CC3CC(C1)CC(C(=O)N1CCN(S(=O)(=O)c4cccc(C(F)(F)F)c4)CC1)(C3)C2	DT40 TDP1 no CPT inconclusive, DT40 TDP1 CPT 7.3µM
CCOC(=O)C1=C(C)NC(=S)NC1c1ccc(-c2ccc(Cl)cc2)o1 (configuration not stated)	KB-3-1 cytotox inconclusive, KB-V1 MDR tox 8.2µM, DT40 TDP1 no CPT inconclusive, DT40 TDP1 CPT inconclusive
CCOc1ccc(CNCc2c(C(=O)O)n(Cc3ccccc3C)c3cc(OC)ccc23)cc1OC	DT40 TDP1 no CPT 1.03µM, DT40 TDP1 CPT 0.651µM (no result: HT1080-NT tox, KB-3-1 cytotox, KB-V1 MDR tox, HT1080 IDH1KD tx)
